From PubChem BioAssay AID431 (Sanford-Burnham Center for Chemical Genomics, 2006) come the findings set out here.

The whole screen tested about 63,000 compounds, of which about 1,100 (1.7%) were called active. This excerpt belongs to a sample that is enriched for actives. Results with a measured potency or affinity are listed apart. Values without a mark were called inactive.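 The calls were made as follows: active = compounds whose percent cytotoxicity in the single-dose primary screen, scaled between solvent and toxic-drug controls, exceeds 50; inactive = the rest.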

This test in a line: cytotoxicity in KRAS-transformed pancreatic duct cells, primary screen, cell-based, fluorescence, HTS (AID 431).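 Also: 0% = DMSO solvent wells and 100% = doxorubicin-treated wells.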 Particulars: HPDE-C7K KRASV12 cells, Alamar Blue viability, 48 h; at 10 µM; stronger effect = higher value.
For `CSc1nc(N2CCN(CCO)CC2)c2sc3nc(-c4ccco4)c4c(c3c2n1)CCC4`, the cytotoxicity was 4.4%.
For the compound `CCOC(=O)C1=C(c2ccccc2)NC(SCC(=O)Nc2ccccc2C)=C(C#N)C1c1ccco1` (centres undefined), the cytotoxicity is 39%.
In the case of `CCOC(=O)N1CCN(c2cc(NCCC(=O)O)c3c4c(onc24)-c2ccccc2C3=O)CC1`, the cytotoxicity is 61.7% (active).
Under `CCN1C(=O)C2C(c3ccc(O)c(OC)c3)NC(C)(C(=O)OC)C2C1=O` (centres undefined) stands 9.8%.
Regarding `COc1cccc(-c2nc(NC(C)C)c3ccccc3n2)c1O`, the cytotoxicity is 42.1%.
As to `Cc1cc(=O)oc2c(N)c(O)ccc12`, the cytotoxicity is -2.8%.
For `CC(=O)C1=C(C)NC(SCC(=O)c2ccc(Cl)c(Cl)c2)=C(C#N)C1c1ccco1` (centres undefined), the cytotoxicity is 77.4% (active).
Consider `N=c1c2c(-c3ccccc3)c(-c3ccccc3)oc2ncn1CCCN1CCOCC1`, for which the cytotoxicity was 55.5% (active).
Under `O=C(OCN1C(=O)c2ccccc2C1=O)c1ccccc1` stands 2.9%; under `COc1cccc(C2/C(=C(\O)c3c(C)nc4c(C)cccn34)C(=O)C(=O)N2CCCN(C)C)c1OC` (centres undefined), -1.4%.
Regarding `CCc1nc(OCCN(C)C)c2oc3ccccc3c2n1`, the cytotoxicity is -2.7%.
As for `Cc1sc2nc(SCC(=O)c3cccs3)n(Cc3ccco3)c(=O)c2c1C`, the figure is 31.6%; as for `Cc1cc(Nc2ccccc2C(=O)O)nc2nc3ccccc3c(=O)n12`, -5.3%; as for `Cc1nnc(C)n1/N=C/c1cc(Br)cc(Br)c1O`, 86.5% (active).
As for `O=C1CC(N2CCN(c3ccc(S(=O)(=O)N4CCCC4)cc3)CC2)C(=O)N1c1ccc(F)cc1` (centres undefined), the figure is -0.7%; as for `COc1ccc(Br)cc1-c1nc(C)c(C(C)=O)n1O`, 9.6%.
For `Cc1nn(Cc2ccc(C(=O)NC3CCCCC3)o2)c(C)c1Br`, the cytotoxicity was 10.5%.
Under `OC(CN1CCN(c2cccc(C(F)(F)F)c2)CC1)c1c[nH]c2ccccc12` (centres undefined) stands 30.5%; under `O=C(CCC1CCCC1)c1c(O)c2ccccc2oc1=O`, 18%; under `C=CCn1c(=N)c(C(=O)OCC)cc2c(=O)n3cccc(C)c3nc21`, 9.2%.
Under `Cc1ccc(C(=O)N(CC(=O)NC2CCCC2)Cc2cccs2)s1` stands 5.4%; under `O=C(Nc1ccc(F)c(F)c1)NC1CCCCC1`, -0.5%; under `CCOC(=O)c1ccc(NC(=O)CN2CCc3ccccc3C2)cc1`, 53.1% (active).
Turning to `CCc1c(C)nc2ncnn2c1NCCc1ccc(OC)cc1`, the cytotoxicity was 64.2% (active).
Regarding `Cc1ccc2nc(N3CCC(C(=O)O)CC3)nc(-c3ccccc3)c2c1`, the cytotoxicity was 1%.
As for `CCOC(=O)C1=C(C)OC(N)=C(C#N)C1c1ccsc1` (centres undefined), the figure is 9.1%; as for `CC1=C(C(=O)Nc2ccccc2)C(c2ccco2)C(C#N)=C(SCC(=O)Nc2cccc(C)c2C)N1` (centres undefined), 79.6% (active); as for `CCOC(=O)c1ccc(NC(=O)C2CCN(S(=O)(=O)c3ccccc3)CC2)cc1`, 6.6%.
Under `O=C(CN1CCN(C(=O)c2ccco2)CC1)Nc1ccccc1-c1ccccc1` stands 3%.
As for `COc1ccc(C2C(C(=O)N3CCCC3)CC(=O)N2c2ccc(OC)cc2)cc1` (centres undefined), the figure is 1.8%; as for `COc1ccc(C(=O)NCCn2ccc3ccccc32)c(OC)c1`, -8.9%; as for `Cc1cc(C)nc(SCc2nnc(SCC(=O)N3CCOCC3)o2)n1`, 4.2%.
`CCc1nnc(NC(=O)c2cnccn2)s1`: the cytotoxicity is -15.3%.
As for `CC(C)CNC(=O)c1c(N)n(/N=C/c2cccnc2)c2nc3ccccc3nc12`, the figure is 1.6%.
Under `CCOC(=O)c1cc(-c2ccc(/C=N\n3cnnc3)o2)ccc1Cl` stands -11%; under `COc1cccc(C2=CC(c3cc(OC)ccc3OC)n3nnnc3N2)c1` (centres undefined), 65.1% (active).
Under `CCCCCn1c(CN2CCCCC2CC)nc2c1c(=O)n(C)c(=O)n2C` (centres undefined) stands 8.3%; under `Cc1cc(C(=O)OCC(=O)N2CC(C)CC(C)C2)c(C)o1` (centres undefined), -1%.
Regarding `COC(=O)c1ccc(OC(=O)c2ccco2)cc1`, the cytotoxicity is -32.6%.
Under `Cc1nonc1NC(=O)CSc1nc2cc(Cl)ccc2c2c1CCCC2` stands 36.2%; under `COc1cccc(N2CC(O)=C(c3nc4ccccc4c(=O)[nH]3)C2=N)c1`, 28%; under `NS(=O)(=O)c1ccc(S(=O)(=O)NCCc2ccccc2)cc1`, -1.8%.
Under `COc1ccc(N2C(=O)C3CCCN3C2c2ccccc2OC)cc1` (centres undefined) stands -10%.
As for `CCOC(=O)c1ccc(NC(=O)c2nn(CC)cc2Br)cc1`, the figure is 0.8%; as for `CCCOC(=O)C1=C(C)NC2=C(C(=O)C(C(=O)OC)C(C)C2)C1c1ccc(N(CC)CC)cc1` (centres undefined), -15.1%; as for `CN1CCN(CCCN2c3ccccc3Sc3ccc(Cl)cc32)CC1`, 82.7% (active).
For `COc1ccc(-c2noc(C)c2-c2ccc3ccccc3n2)c(O)c1`, the cytotoxicity was 54.3% (active).
For the compound `COc1cc(C2C(C(=O)OC(C)C)=C(C)Nc3ncnn32)cc(OC)c1OC` (centres undefined), the cytotoxicity was 3.4%.
Under `CCc1cn([C@H]2C[C@H](O)[C@@H](CO)O2)c(=O)[nH]c1=O` stands -1.3%; under `NC1=NC2(CCC(c3ccccc3)CC2)n2c(nc3ccccc32)N1` (centres undefined), 68.7% (active); under `COC(=O)CSc1ncnc2c1sc1nc(-c3ccco3)c3c(c12)CC(C)(C)OC3`, 15.4%.
For `O=C(COC(=O)CN1C(=O)c2ccccc2C1=O)Nc1ncc(Cl)cc1Cl`, the cytotoxicity was -11.3%.
Take `O=C(CCNC(=O)Cn1ccc2ccccc2c1=O)NCCCN1CCN(c2ccccc2F)CC1`: the cytotoxicity is -16.9%.
In the case of `CCCc1cc(=O)[nH]c(SCC(=O)Nc2ccc(OC(F)F)cc2)n1`, the cytotoxicity is -7.3%.
As for `Cc1cccc(S(=O)(=O)C(C#N)c2nc3ccccc3nc2N2CCCC2)c1` (centres undefined), the figure is -13.4%; as for `O=C(COc1ccccc1)Nc1ccccc1N1CCCCC1`, -5.3%.
Under `Cc1ccc(NC(=O)CC2SCCNC2=O)cc1Cl` (centres undefined) stands -0.4%; under `COC(=O)Nc1nc2ccc(Sc3ccccc3)cc2[nH]1`, 57.5% (active); under `CN(C)c1ncc(C(=O)O)cn1`, 21.7%.
Take `Nc1c(C(=O)NCCN2CCOCC2)c2nc3ccccc3nc2n1-c1ccc2c(c1)OCO2`: the cytotoxicity is -10.7%.
In the case of `COc1ccccc1OCCNC(=O)c1cccs1`, the cytotoxicity was -0.7%.
Under `COCCN1Cc2c(sc(C)c2C)N(C(=O)c2ccccc2)C1` stands 5.6%; under `CCOC(=O)c1nc(-c2ccc3c(c2)OCO3)[nH]c1C`, 5.4%.
Under `O=C(Nc1nc2c(s1)CCCC2)c1cc2n(n1)C(C(F)(F)F)CC(C1CC1)N2` (centres undefined) stands 52.5% (active); under `Cc1ccc(-c2nnn(CC(=O)N(c3ccccc3)C(C(=O)NC3CCCC3)c3ccco3)n2)o1` (centres undefined), -7.9%.
As to `COC(=O)[C@@H](NC(=O)Nc1ccccc1F)C(C)C`, the cytotoxicity was 1.9%.
Consider `c1ccc(Cn2nnc3c(N4CCCC4)ncnc32)cc1`, for which the cytotoxicity is 8.8%.
Under `CCOC(=O)c1c(C)oc2ccc(NS(=O)(=O)c3ccc4c5c(cccc35)C(=O)N4)cc12` stands 69.9% (active); under `COc1ccc(NC(=O)C2CC2)cc1-n1cnnn1`, -12.2%.
As for `O=C(O)CCC(=O)Nc1ccc(C(=O)OC2CCCCC2)cc1`, the figure is -16.9%; as for `CCCCOC(=O)c1ccc(NC(C)=O)cc1`, -20.2%.
As for `COc1cccc(C2=CC(c3ccc(OC)c(OC)c3OC)n3nnnc3N2)c1` (centres undefined), the figure is -4.5%; as for `COc1ccc(Cl)c(Cn2c(NCCCN(C)C)nc3c2c(=O)n(C)c(=O)n3C)c1`, -1.8%; as for `CCOc1cccc(-c2nnc3sc(COc4ccc(Cl)cc4)nn23)c1`, 24.5%.
`CCOC(=O)c1sc(NC(=O)CSc2nc3c(cc2C#N)CCCCCC3)c(C#N)c1C`: the cytotoxicity is 81.6% (active).
Under `O=C(CSC1=Nc2ccccc2C2=NC(CC(=O)NCc3ccco3)C(=O)N12)NCC1CCCO1` (centres undefined) stands -7.9%.
On to `CCCn1c(C)nc2c(c1=O)c1nc3ccccc3nc1n2CCC1=CCCCC1`, for which the cytotoxicity was 16.1%.
With `COc1ccc(Cl)cc1S(=O)(=O)n1nnc2ccccc21`, the cytotoxicity is 4.4%.
As for `Cc1nn(-c2ccccc2)c(C)c1C(=O)OCC(=O)Nc1ccc2c(c1)OCO2`, the figure is -6.3%.
Under `CCOCCSC1=C(C#N)C(c2cccs2)C(C(C)=O)=C(C)N1` (centres undefined) stands 4.7%; under `COc1ccccc1NC(=O)N(Cc1ccco1)Cc1cc2ccc(C)c(C)c2[nH]c1=O`, 63.7% (active); under `CCc1c(C)nc2ncnn2c1N1CCCC(C(=O)NCCc2ccccc2)C1` (centres undefined), 2.2%.
Regarding `CCc1nc(OCCN(CC)CC)c2oc3ccccc3c2n1`, the cytotoxicity was 15.9%.
As for `Cc1ccc(C(=O)CSC2=C(C#N)C(c3ccco3)CC(=O)N2)c(C)c1` (centres undefined), the cytotoxicity is 5%.
Turning to `c1ccc(C2=Nn3c(nnc3-c3cc(-c4ccccc4)n[nH]3)SC2)cc1`, the cytotoxicity is -6.7%.
As for `CCCCn1c(NC(C)=O)c(C#N)c2nc3ccccc3nc21`, the figure is -0.1%; as for `CCn1c(=O)cc(OCC(=O)NC2CCCCC2)c2ccccc21`, -1.2%; as for `O=C(O)c1ccccc1C(=O)N1CCN(c2cccc(Cl)c2)CC1`, 0.5%.
With `CCn1c(SCC(=O)Nc2ccc3c(c2)OCCO3)nnc1-c1ccco1`, the cytotoxicity was 5.8%.
In the case of `COc1cc(C2c3c(n[nH]c3C)C(=O)N2c2ccc(Br)cc2)ccc1O` (centres undefined), the cytotoxicity is 37.4%.
Under `S=c1[nH]c2ncccc2o1` stands 21.2%.
As for `COc1ccc(C(=O)/C=C/Nc2c(C)n(C)n(-c3ccccc3)c2=O)cc1OC`, the figure is 20.1%; as for `c1ccc(Cn2ncc3c(NCc4ccco4)ncnc32)cc1`, 8.3%.
Under `Cc1cc(C)n(-c2nnc(C)n2/N=C/c2ccccc2OCc2ccccc2Cl)n1` stands 43.9%; under `CCn1cc(C(=O)NCc2ccccn2)c(=O)c2cc(F)c(N3CCN(C)CC3)cc21`, 2.1%.
In the case of `CCCNC(=O)Cc1ncn[nH]1`, the cytotoxicity was 3.6%.
As for `O=C1COc2ccc3ccccc3c2CN1`, the figure is -9.6%; as for `O=C(c1cc(-c2cccs2)on1)N1CCOCC1`, 2.8%.
As for `OCCN1CCN(c2nc(-c3ccccc3)c3cc(Cl)ccc3n2)CC1`, the cytotoxicity is 130% (active).
